According to PubChem BioAssay AID1508601 (ICCB-Longwood Screening Facility, Harvard Medical School, 2020):
Hit rate of the full screen: of about 5,700 compounds, about 85 (1%) were called active. No stated cut-off is given here; in the data, active means p53-positive nuclei above about 36% (passing the limit was not always enough); inactive means the rest. The sample as a whole holds a higher share of actives than the screen did.

Experiments:
[1] = p53 stabilisation in HPV-positive human cells, imaging, p53-positive nuclei imaging, 24 h, 48 h (AID 1508601); settings: 24/48 h
[2] = target: Cellular tumor antigen p53 (Homo sapiens) (UniProt P04637); assay: as above; settings: 24/48 h, stronger effect = higher value
[3] = measured here: cell number at 24 h, Library stock concentration: 3.33 mM
[4] = measured here: cell number at 48 h, Library stock concentration: 3.33 mM
[5] = Library stock concentration: 3.33 mM
[6] = measured here: p53 positive nuclei at 24 h, Library stock concentration: 3.33 mM
[7] = measured here: cell number at 24 h, Library stock concentration: 80 uM
[8] = measured here: cell number at 24 h, Library stock concentration: 400 uM
[9] = measured here: cell number at 24 h, Library stock concentration: 2 mM
[10] = measured here: cell number at 24 h, Library stock concentration: 10 mM
[11] = measured here: cell number at 48 h, Library stock concentration: 80 uM
[12] = measured here: cell number at 48 h, Library stock concentration: 400 uM
[13] = measured here: cell number at 48 h, Library stock concentration: 2 mM
[14] = measured here: cell number at 48 h, Library stock concentration: 10 mM
[15] = Library stock concentration: 80 uM
[16] = Library stock concentration: 400 uM
[17] = Library stock concentration: 2 mM
[18] = Library stock concentration: 10 mM
[19] = measured here: p53 positive nuclei at 24 h, Library stock concentration: 80 uM
[20] = measured here: p53 positive nuclei at 24 h, Library stock concentration: 400 uM
[21] = measured here: p53 positive nuclei at 24 h, Library stock concentration: 2 mM
[22] = measured here: p53 positive nuclei at 24 h, Library stock concentration: 10 mM

Cellular tumor antigen p53 (Homo sapiens), sequence (P04637 whole entry, looked up): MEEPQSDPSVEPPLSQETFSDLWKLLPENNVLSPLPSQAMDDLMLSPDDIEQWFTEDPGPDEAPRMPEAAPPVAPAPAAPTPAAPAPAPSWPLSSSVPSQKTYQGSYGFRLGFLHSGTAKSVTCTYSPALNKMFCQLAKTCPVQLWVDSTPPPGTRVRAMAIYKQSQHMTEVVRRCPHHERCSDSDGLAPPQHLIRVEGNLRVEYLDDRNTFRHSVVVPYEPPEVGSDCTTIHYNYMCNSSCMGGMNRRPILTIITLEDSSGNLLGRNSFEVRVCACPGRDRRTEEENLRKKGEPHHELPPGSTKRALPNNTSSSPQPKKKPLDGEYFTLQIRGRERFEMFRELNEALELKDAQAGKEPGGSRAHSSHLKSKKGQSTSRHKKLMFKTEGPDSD

With `O=C(Nc1ccccc1Br)NC1CCN(c2ccc(C(F)(F)F)cn2)C1` (centres undefined) as the compound, how does the nuclei count, normalised [1, 3] read?
Its nuclei count, normalised is 102%.

And the nuclei count, normalised [1, 4]?
Its nuclei count, normalised is 96.3%.

What about the p53-positive nuclei, normalised [2, 5] of the same compound?
Its p53-positive nuclei, normalised is -0.163% (inactive).

And the p53-positive nuclei, normalised [2, 6]?
The p53-positive nuclei, normalised was -0.314%.

With `CCCCC/C=C\C/C=C\C/C=C\C/C=C\CCCC(=O)C(F)(F)F` as the compound, how does the nuclei count, normalised ([1]; measured here: cell number at 24 h, concentration not given here) read?
The nuclei count, normalised was 108%.

What about the nuclei count, normalised ([1]; measured here: cell number at 48 h, concentration not given here) of the same compound?
The nuclei count, normalised was 109%.

And the p53-positive nuclei, normalised ([2]; concentration not given here)?
The p53-positive nuclei, normalised was -0.148% (inactive).

And the p53-positive nuclei, normalised ([2]; measured here: p53 positive nuclei at 24 h, concentration not given here)?
Its p53-positive nuclei, normalised is -0.0854%.

For `Nc1ncn([C@@H]2O[C@@H](CO)[C@H](O)[C@@H]2O)c(=O)n1`, which nuclei count, normalised [1, 7] is on record?
Its nuclei count, normalised is 122%.

What about the nuclei count, normalised [1, 8] of the same compound?
The nuclei count, normalised was 116%.

What about the nuclei count, normalised [1, 9] of the same compound?
Its nuclei count, normalised is 110%.

What about the nuclei count, normalised [1, 10] of the same compound?
Its nuclei count, normalised is 65.9%.

What about the nuclei count, normalised [1, 11] of the same compound?
Its nuclei count, normalised is 122%.

And the nuclei count, normalised [1, 12]?
The nuclei count, normalised was 116%.

What about the nuclei count, normalised [1, 13] of the same compound?
Its nuclei count, normalised is 111%.

And the nuclei count, normalised [1, 14]?
Its nuclei count, normalised is 63.4%.

What about the p53-positive nuclei, normalised [2, 15] of the same compound?
Its p53-positive nuclei, normalised is -0.241% (inactive).

And the p53-positive nuclei, normalised [2, 16]?
The p53-positive nuclei, normalised was -0.762% (inactive).

And the p53-positive nuclei, normalised [2, 17]?
The p53-positive nuclei, normalised was -0.515% (inactive).

And the p53-positive nuclei, normalised [2, 18]?
Its p53-positive nuclei, normalised is 0.325% (inactive).

And the p53-positive nuclei, normalised [2, 19]?
The p53-positive nuclei, normalised was 1.31%.

And the p53-positive nuclei, normalised [2, 20]?
The p53-positive nuclei, normalised was -0.12%.

And the p53-positive nuclei, normalised [2, 21]?
Its p53-positive nuclei, normalised is 0.0304%.

What about the p53-positive nuclei, normalised [2, 22] of the same compound?
The p53-positive nuclei, normalised was 0.106%.

Which nuclei count, normalised [1, 7] does the source give for `CC(=O)NC(CC(C)C)C(=O)NC(CC(C)C)C(=O)NC(C=O)CCCN=C(N)N` (centres undefined) here?
Its nuclei count, normalised is 88.7%.

What about the nuclei count, normalised [1, 8] of the same compound?
The nuclei count, normalised was 87.3%.

And the nuclei count, normalised [1, 9]?
Its nuclei count, normalised is 62.5%.

And the nuclei count, normalised [1, 10]?
Its nuclei count, normalised is 67.4%.

What about the nuclei count, normalised [1, 11] of the same compound?
The nuclei count, normalised was 91.5%.

And the nuclei count, normalised [1, 12]?
Its nuclei count, normalised is 90.5%.

And the nuclei count, normalised [1, 13]?
The nuclei count, normalised was 69%.

And the nuclei count, normalised [1, 14]?
Its nuclei count, normalised is 72.9%.

And the p53-positive nuclei, normalised [2, 15]?
Its p53-positive nuclei, normalised is 0.011% (inactive).

And the p53-positive nuclei, normalised [2, 16]?
The p53-positive nuclei, normalised was -0.0354% (inactive).

And the p53-positive nuclei, normalised [2, 17]?
The p53-positive nuclei, normalised was -0.0908% (inactive).

What about the p53-positive nuclei, normalised [2, 18] of the same compound?
Its p53-positive nuclei, normalised is -0.0909% (inactive).

What about the p53-positive nuclei, normalised [2, 19] of the same compound?
Its p53-positive nuclei, normalised is -0.0474%.

And the p53-positive nuclei, normalised [2, 20]?
Its p53-positive nuclei, normalised is -0.0442%.

And the p53-positive nuclei, normalised [2, 21]?
Its p53-positive nuclei, normalised is 0.0943%.

What about the p53-positive nuclei, normalised [2, 22] of the same compound?
Its p53-positive nuclei, normalised is -0.12%.

For `CC(NC(=O)C(Cc1ccccc1)NC(=O)OCc1ccccc1)C(=O)CF` (centres undefined), which nuclei count, normalised [1, 3] is on record?
Its nuclei count, normalised is 108%.

And the nuclei count, normalised [1, 4]?
Its nuclei count, normalised is 101%.

And the p53-positive nuclei, normalised [2, 5]?
The p53-positive nuclei, normalised was -0.054% (inactive).

What about the p53-positive nuclei, normalised [2, 6] of the same compound?
Its p53-positive nuclei, normalised is -0.116%.
